From PubChem
A selection: hits, their analogues and other compounds. The true share with any hit is near 4.5%.
hcDAF-12 act – activators of H. contortus DAF-12 nuclear receptor. HEK293 hcDAF-12 lit1-tk-luc reporter, luminescence; 0% DMSO, 100% Δ7-dafachronic acid. activation, % at 6.8 µM. hit rate 1.4% among 370,000;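 active = activation above the mean of all tested compounds plus 3 SD, cut at about 5.5% in these data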
DAX1 inh-1 – inhibits human nuclear receptor DAX1; HEK293 Gal4-DAX1 luciferase reporter, luminescence; inhibition, % at 6.75 µM; hit rate 0.99% among 340,000;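 active = inhibition above the mean over all tested compounds plus 3 SD, cut at about 4.2% in these data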;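 note: inhibition shows as a rise in luminescence from relieved DAX1 repression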
Target sequence (P51843 207-470 limits assumed): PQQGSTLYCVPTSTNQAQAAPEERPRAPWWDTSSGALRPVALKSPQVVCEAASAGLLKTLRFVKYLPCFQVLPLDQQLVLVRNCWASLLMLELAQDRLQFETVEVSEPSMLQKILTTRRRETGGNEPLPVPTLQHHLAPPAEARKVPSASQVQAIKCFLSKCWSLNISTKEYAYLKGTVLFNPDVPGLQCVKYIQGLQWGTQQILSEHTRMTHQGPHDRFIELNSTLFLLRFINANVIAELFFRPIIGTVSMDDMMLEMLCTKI
GAA850 FXN act – increases GAA850 frataxin promoter reporter activity. HEK293 lucGAA850 FXN promoter luciferase reporter, 24 h; percent of 10 µM SAHA response. activation, % at 6 µM. hit rate 0.56% among 360,000. AID 540364;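 active = activation above the average of all compounds screened plus 3 SD, cutoff fixed separately per campaign, cut at about 7.5% in these data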
ssDAF-12 act – S. stercoralis DAF-12 activation, primary screen; HEK293 ssDAF-12/GRIP1 lit1-tk-luc reporter, luminescence; % of 3 µM dafachronic acid response; hit rate 1% among 370,000; activation, % at 6.8 µM;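 active = activation above the mean over all tested compounds plus 3 SD, cut at about 0.9% in these data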
DAX1 inh-2 – inhibitors of DAX1 repression of SF-1 activated StAR promoter. inhibition, % at 6.8 µM. HEK293T StAR-luciferase reporter, SF-1/DAX-1 repression relief. hit rate 1.1% among 370,000. AID 652010;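 active = inhibition above the mean over all tested compounds plus 3 SD, cut at about 3.6% in these data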;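 note: higher inhibition means more luminescence from relief of DAX-1 repression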
hgDAF12 agonist – agonists of H. glycines DAF-12 nuclear receptor; HEK293 GAL4-hgDAF12 UAS-luciferase reporter, agonist luminescence; normalized to butyrate control; activation, % at 6.8 µM; hit rate 1.8% among 370,000; AID 687014;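 active = activation above a cutoff set at the mean of all screened compounds plus 3 SD, cut at about 10% in these data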
LXRb hcDAF ctr – LXR-beta agonism as hcDAF-12 counter-screen. shares compounds with hcDAF-12 act. HEK293 Gal4-LXR tk-luc reporter, luminescence, 24 h; normalized: DMSO 0%, positive control 100%. activation, % at 6.8 µM. 3,400 tested, under 10 active. AID 743027;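 active = mean percent activation of the reporter above a cutoff set as the average over tested compounds plus their standard deviation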
Target sequence (P55055 whole entry, looked up, the tested form may be a part): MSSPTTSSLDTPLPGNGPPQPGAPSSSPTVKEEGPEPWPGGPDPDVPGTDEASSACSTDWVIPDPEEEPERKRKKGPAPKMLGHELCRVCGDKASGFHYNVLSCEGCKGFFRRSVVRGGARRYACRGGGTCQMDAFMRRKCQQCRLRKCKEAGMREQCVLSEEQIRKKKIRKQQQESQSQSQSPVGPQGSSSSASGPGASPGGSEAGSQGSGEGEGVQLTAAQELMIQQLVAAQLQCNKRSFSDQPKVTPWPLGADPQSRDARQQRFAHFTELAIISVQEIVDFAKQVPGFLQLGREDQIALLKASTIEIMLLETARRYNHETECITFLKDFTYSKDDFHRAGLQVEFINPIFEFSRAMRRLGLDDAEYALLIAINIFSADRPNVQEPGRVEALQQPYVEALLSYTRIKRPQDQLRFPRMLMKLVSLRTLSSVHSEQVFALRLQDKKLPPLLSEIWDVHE
hcDAF12 ag – hcDAF-12 agonism, confirmation assay. HEK293 hcDAF-12 lit1-tk-luc reporter, luminescence; % of Δ7-dafachronic acid response. activation, % at 6.8 µM. hit rate 61% among 3,400. shares compounds with hcDAF-12 act. AID 743032;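 active = mean activation across triplicate tests above the threshold derived from the earlier primary screen, cut at about 5.5% in these data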
hgDAF12 conf – confirmation of H. glycines DAF-12 agonists; shares compounds with hgDAF12 agonist; HEK293 GAL4-hgDAF12 luciferase reporter, agonist mode; percent of butyrate response; activation, % at 6.8 µM; hit rate 80% among 3,300; AID 743050;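 active = mean activation over triplicate wells above the hit cutoff derived from the earlier primary screen, cut at about 11% in these data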
LXRb DAF12 ctr – activates human LXR-beta, counter-screen for DAF-12 agonists. activation, % at 6.8 µM. 3,300 tested, under 10 active. shares compounds with hgDAF12 agonist. HEK293 Gal4-LXR luciferase reporter, 24 h. AID 743051;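 active = mean activation of the triplicate above a set limit carried over from the primary screen, none filed active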
Each line names hits and unclear results; the compound was inactive in the other large screens (follow-up assays come after a bar, where shown).

Cc1csc(NC(=O)c2cccs2)n1	none
COc1ccc(C(=O)NCCNC(=O)c2ccc(OC)cc2)cc1	none
O=C(Cn1cc([N+](=O)[O-])cn1)Nc1ccccn1	none
CCc1nnc(NC(=O)CSc2ccc(-c3nc4ccc(C)cc4[nH]3)cn2)s1	hcDAF-12 act 7.3, DAX1 inh-2 4.4, hgDAF12 agonist 17 | LXRb hcDAF ctr inactive | hcDAF12 ag 7.8 | hgDAF12 conf 18 | LXRb DAF12 ctr inactive
CCc1sc(C(=O)Nc2nc(C)cs2)cc1C	hcDAF-12 act 9.2, hgDAF12 agonist 15 | LXRb hcDAF ctr inactive | hcDAF12 ag 6.1 | hgDAF12 conf 17 | LXRb DAF12 ctr inactive
CN(C)c1ccc(Nc2nc(-c3cccnc3)cs2)cc1	hcDAF-12 act 12, ssDAF-12 act 1.3, hgDAF12 agonist 18 | LXRb hcDAF ctr inactive | hcDAF12 ag 9.7 | hgDAF12 conf 23 | LXRb DAF12 ctr inactive
O=C(Nc1ccc(F)c(Cl)c1)c1ccc2c(=O)n3c(nc2c1)CCCCC3	none
Fc1cccc(/C=N/Nc2nncc3ccccc23)c1	hcDAF-12 act 12, ssDAF-12 act 1.5, hgDAF12 agonist 21 | LXRb hcDAF ctr inactive | hcDAF12 ag 14 | hgDAF12 conf 23 | LXRb DAF12 ctr inactive
CCCCOc1ccc(C(=O)Nc2ccc(SC(F)F)cc2)cc1OC	none
O=C(c1ccccc1)n1c(=S)nc2ccccn21	hcDAF-12 act 15, ssDAF-12 act 1.1, hgDAF12 agonist 16 | LXRb hcDAF ctr inactive | hcDAF12 ag 14 | hgDAF12 conf 17 | LXRb DAF12 ctr inactive
Cc1ccc(Cl)c(N/C=C/C(=O)c2ccccc2)c1	hcDAF-12 act 13, ssDAF-12 act 2.9, hgDAF12 agonist 15 | LXRb hcDAF ctr inactive | hcDAF12 ag 16 | hgDAF12 conf 26 | LXRb DAF12 ctr inactive
CCOC(=O)CC[C@@]1(C(=O)OCC)C[C@@H](CC(=O)NCc2ccc(C)o2)C(=O)N2CCCC=C21	none (no result: DAX1 inh-1, GAA850 FXN act)
CS(=O)(=O)CCC(C(=O)Nc1ccc2c(c1)OCO2)N1Cc2ccccc2C1=O (stereo not given)	none
CCN1C(=O)[C@H]2[C@@H](c3ccc(C)cc3)N3C(=O)N(c4ccc(C)cc4)C(=O)[C@@]3(Cc3ccccc3)[C@H]2C1=O	none
COc1ccc(-n2cc3ccc([N+](=O)[O-])cc3n2)cc1	hcDAF-12 act 6.7, hgDAF12 agonist 21 | LXRb hcDAF ctr inactive | hcDAF12 ag 7.1 | hgDAF12 conf 19 | LXRb DAF12 ctr inactive
N#C/C(=C/c1cccs1)c1nc2ccccc2[nH]1	hcDAF-12 act 6.8, hgDAF12 agonist 18 | LXRb hcDAF ctr inactive | hcDAF12 ag 8.4 | hgDAF12 conf 14 | LXRb DAF12 ctr inactive
Cc1ccc2nc(-c3ccc(NC(=O)CCS(=O)(=O)c4ccccc4)cc3)sc2c1	hcDAF-12 act 8.9, ssDAF-12 act 1.5, hgDAF12 agonist 18 | LXRb hcDAF ctr inactive | hcDAF12 ag 7.6 | hgDAF12 conf 13 | LXRb DAF12 ctr inactive
Cc1ccc(-c2nc3ccsc3c(=O)[nH]2)cc1	hcDAF-12 act 12, ssDAF-12 act 1.4, DAX1 inh-2 3.7, hgDAF12 agonist 22 | LXRb hcDAF ctr inactive | hcDAF12 ag 14 | hgDAF12 conf 15 | LXRb DAF12 ctr inactive
COc1ccc(-c2csc(N3C(=O)C4C5c6ccccc6C(c6ccccc65)[C@@H]4C3=O)n2)cc1 (stereo not given in full)	none
CCCCn1ccnc1C(=O)c1ccc(S(=O)(=O)N(CCOC)CCOC)cc1	none
Cc1ccc(COc2ccc(/C=N/O)cc2)cc1	hcDAF-12 act 7.8, DAX1 inh-1 5.5, ssDAF-12 act 1.4, hgDAF12 agonist 17 | LXRb hcDAF ctr inactive | hcDAF12 ag 7.0 | hgDAF12 conf 17 | LXRb DAF12 ctr inactive
CCN(CC)C(=S)SC1=CCS(=O)(=O)C1	none (no result: DAX1 inh-1)
CCCCNC(=O)CO/N=C(\C)c1cc2ccccc2o1	none
CCC(=O)NC1=C(Nc2ccc(N)cc2)C(=O)c2ccccc2C1=O	hcDAF-12 act 7.9, hgDAF12 agonist 13 | LXRb hcDAF ctr inactive | hcDAF12 ag 8.0 | hgDAF12 conf 11 | LXRb DAF12 ctr inactive
COc1ccc(CCNS(=O)(=O)c2ccc(Br)cc2)cc1OC	none
Cc1ccc(N2Cc3ccccc3C2=O)cc1	hcDAF-12 act 12, DAX1 inh-1 5.4, ssDAF-12 act 1.5, hgDAF12 agonist 16 | LXRb hcDAF ctr inactive | hcDAF12 ag 8.8 | hgDAF12 conf 17 | LXRb DAF12 ctr inactive
O=C(NN=C1CCCC1)c1cccs1	hcDAF-12 act 7.0, DAX1 inh-2 4.4, hgDAF12 agonist 22 | LXRb hcDAF ctr inactive | hcDAF12 ag inactive | hgDAF12 conf inactive | LXRb DAF12 ctr inactive
Fc1ccc(Nc2nc(-c3cccnc3)cs2)cc1	hcDAF-12 act 10, DAX1 inh-1 8.0, ssDAF-12 act 1.1, hgDAF12 agonist 17 | LXRb hcDAF ctr inactive | hcDAF12 ag 10 | hgDAF12 conf 20 | LXRb DAF12 ctr inactive
CC(=O)N1N=C(c2ccco2)CC1c1ccc(Cl)o1 (stereo not given)	none
Cc1ccccc1NC(=O)OCCN1CCCC12CCC(c1ccccc1)CC2 (stereo not given)	none (no result: DAX1 inh-1, GAA850 FXN act, DAX1 inh-2)
CCCC1CCC2(CC1)CCC2OC(=S)NCCc1ccc(Cl)cc1 (stereo not given)	none (no result: DAX1 inh-1, GAA850 FXN act, DAX1 inh-2)
CC(C)c1ccccc1NS(=O)(=O)c1cccs1	none
Cc1cccc(N/C=C/C(=O)c2ccc(Cl)cc2)c1	hcDAF-12 act 6.6, DAX1 inh-1 4.7, hgDAF12 agonist 14 | LXRb hcDAF ctr inactive | hcDAF12 ag 6.9 | hgDAF12 conf 22 | LXRb DAF12 ctr inactive
O=C(COc1ccc2ccccc2c1)Nc1nccs1	hcDAF-12 act 6.7, DAX1 inh-2 3.6, hgDAF12 agonist 19 | LXRb hcDAF ctr inactive | hcDAF12 ag 7.2 | hgDAF12 conf 18 | LXRb DAF12 ctr inactive
COc1ccc(-c2cc(-c3ccccc3O)[nH]n2)cc1OC	hcDAF-12 act 7.9, DAX1 inh-2 3.6, hgDAF12 agonist 16 | LXRb hcDAF ctr inactive | hcDAF12 ag inactive | hgDAF12 conf 16 | LXRb DAF12 ctr inactive
CCOC(=O)N1CCN(C(=O)c2cc3c(s2)-c2ccccc2OC3)CC1	none
c1ccc(-c2csc(Nc3cccnc3)n2)cc1	hcDAF-12 act 8.1, ssDAF-12 act 1.5, hgDAF12 agonist 21 | LXRb hcDAF ctr inactive | hcDAF12 ag 7.9 | hgDAF12 conf 14 | LXRb DAF12 ctr inactive
